Values joined by “and” are separate entries in the source; they are usually repeats but may differ in a detail not shown here. Equal values may be shown once. Results filed as inconclusive are left out. Active and inactive are the calls of the source. Unless noted, calls follow the shape of the dose curve; as a rule, active = well fitted cell-killing curve with a large enough effect; inconclusive = small, poorly fitted or top-dose-only effect, or effect the other way; inactive = no such curve, though single readings can be large or run the other way.
What was measured:
[1] = Quantitative High-Throughput drug screen in 47 multiple myeloma cell lines against the NCATS MIPE library collection: OPM2_DSMZ cell viability assay (AID 1919872); also: nearly all actives have a fitted effect of over 30% in size
Procedure, shortened: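 Primary qHTS used for cherry-picking: cells at 500/well, library compounds for 48 h (37C, 5% CO2), luminescent ATP assay.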

[2] = qHTS drug screen for cell cycle checkpoint inhibitors in PARPi-resistant BRCA-mutant ovarian cancer cell lines. (AID 1963452; calls by dose curve); details: PEO1/OlaR viability, CellTiter-Glo luminescence, 96 h; for Z-AUC: stronger effect = lower value
Procedure, shortened: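 PEO1, PEO4 and PEO1/OlaR ovarian cancer cells, 600 per well, exposed 96 h at 37C to a dilution series. Viability read by CellTiter-Glo luminescence, normalized to DMSO and empty wells; activity summarized as Z-AUC.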

[3] = Quantitative High-Throughput drug screen in 47 multiple myeloma cell lines against the NCATS MIPE library collection: PCM6_Riken cell viability assay (AID 1919870); also: nearly all actives have a fitted effect of over 30% in size
Procedure, shortened: (§1)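 Plated at 500 cells per well, myeloma lines received MIPE 4.0 compounds by pin tool. Following 48 h culture at 37 °C, CellTiter-Glo luminescence gave viability relative to DMSO and media-only controls.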

[4] = Quantitative High-Throughput drug screen in 47 multiple myeloma cell lines against the NCATS MIPE library collection: RPMI8226_ATCC cell viability assay (AID 1919871); also: nearly all actives have a fitted effect of over 30% in size
Procedure, shortened: as §1

[5] = Quantitative High-Throughput drug screen in 47 multiple myeloma cell lines against the NCATS MIPE library collection: KMS11_JCRBsus cell viability assay (AID 1919873); also: nearly all actives have a fitted effect of over 50% in size
Procedure, shortened: as §1

[6] = Quantitative High-Throughput drug screen in 47 multiple myeloma cell lines against the NCATS MIPE library collection: KMS28BM_JCRB cell viability assay (AID 1919874); also: nearly all actives have a fitted effect of over 35% in size
Procedure, shortened: as §1

[7] = Quantitative High-Throughput drug screen in 47 multiple myeloma cell lines against the NCATS MIPE library collection: PE2_PLB cell viability assay (AID 1919869); also: nearly all actives have a fitted effect of over 35% in size
Procedure, shortened: as §1

[8] = Quantitative High-Throughput drug screen in 47 multiple myeloma cell lines against the NCATS MIPE library collection: UTMC2_PLB cell viability assay (AID 1919868); also: nearly all actives have a fitted effect of over 55% in size
Procedure, shortened: as §1

[9] = measured here: PEO1 parental Z-AUC
Potency is read from the fitted curve at half-maximal effect.

Row | Structure (SMILES) | Potency [1] | Z-AUC [2] | Z-AUC [2, 9] | Z-AUC ([2]; measured here: PEO4 Z-AUC) | Potency [3] | Potency [4] | Potency [5] | Potency [6] | Potency [7] | Potency [8] | Potency [2]
1 | Cc1ccc(-c2cc(C(F)(F)F)nn2-c2ccc(S(N)(=O)=O)cc2)cc1 | inactive | 1.19 (inactive) | 0.566 | 1.1 | – | – | – | – | – | – | –
2 | Nc1c2c(nc3ccccc13)CCCC2 | – | 1.3 (inactive) | 1.74 | 1.21 | inactive | 1.32 µM (active) | inactive | 16.6 µM (active) | – | – | –
3 | Cc1cn([C@H]2C[C@H](N=[N+]=[N-])[C@@H](CO)O2)c(=O)[nH]c1=O | inactive | – | – | – | 14.8 µM (active) | inactive | inactive | inactive | – | – | –
4 | O=C(CCCN1CCC(O)(c2ccc(Cl)cc2)CC1)c1ccc(F)cc1 | inactive | – | – | – | – | – | 23.5 µM (active) | – | – | – | –
5 | Cn1c(=O)c2[nH]cnc2n(C)c1=O | inactive | 0.347 (inactive) | 0.72 | 0.784 | inactive | inactive | inactive | inactive | inactive | – | –
6 | Cc1cnc(C(=O)NCCc2ccc(S(=O)(=O)NC(=O)NC3CCCCC3)cc2)cn1 | inactive | 0.935 (inactive) | 0.686 | 0.444 | 16.6 µM (active) | 16.6 µM (active) | – | – | 14.8 µM (active) | – | –
7 | COc1ccccc1OCCNCC(O)COc1cccc2[nH]c3ccccc3c12 (stereo unspecified) | inactive | – | – | – | 16.6 µM (active) | – | – | – | – | – | –
8 | CCC1(C)CC(=O)NC1=O (stereo unspecified) | – | 1.49 (inactive) | 1.31 | 1.61 | inactive | inactive | inactive | inactive | inactive | – | –
9 | CC(COc1ccccc1)N(CCCl)Cc1ccccc1 (stereo unspecified) | inactive | 1.41 (inactive) | 1.02 | 1.15 | – | inactive | inactive | 18.7 µM (active) | – | – | –
10 | COC(=O)Nc1nc2ccc(C(=O)c3cccs3)cc2[nH]1 | 11.8 nM (active) | – | -1.94 | -1.92 | – | 0.526 µM (active) | – | inactive | – | 20.9 nM (active) | 69.2 nM (active)
11 | CC(C)(C)C(=O)Oc1ccc(S(=O)(=O)Nc2ccccc2C(=O)NCC(=O)O)cc1 | inactive | 1.22 (inactive) | 0.948 | 1.16 | – | inactive | inactive | inactive | – | – | –
12 | NC(=O)OCC(COC(N)=O)c1ccccc1 | inactive | 0.532 (inactive) | 1.02 | 1.07 | – | inactive | – | – | inactive | – | –
13 | C[C@H]1c2cccc(O)c2C(O)=C2C(=O)[C@]3(O)C(O)=C(C(N)=O)C(=O)[C@@H](N(C)C)[C@@H]3[C@@H](O)[C@@H]21 | – | 0.309 (inactive) and -0.104 (inactive) | 0.47 and 0.545 | 0.542 and 0.724 | – | – | – | – | – | – | –
14 | COc1ccc(CCN(C)CCCC(C#N)(c2ccc(OC)c(OC)c2)C(C)C)cc1OC (stereo unspecified) | – | 0.76 (inactive) | 0.721 | 1.08 | – | – | – | – | – | – | –
15 | CN(C)CCC=C1c2ccccc2C=Cc2ccccc21 | inactive | -0.345 (inactive) | 0.579 | 0.349 | – | 6.62 µM (active) | – | 3.72 µM (active) | – | – | –
16 | CCOC(=O)C(C)(C)Oc1ccc(Cl)cc1 | inactive | 0.714 (inactive) | 0.586 | 0.762 | inactive | inactive | inactive | inactive | – | – | –
